In PubChem BioAssay (NCATS) one finds max response data, which are given here for 16 compounds.

Each structure is given as a SMILES string. Records with an inconclusive call do not appear. Unmarked numbers belong to inactive results. Calls follow the shape of the dose curve; as a rule, active = well fitted curve in the direction sought with a large enough effect; inconclusive = small, poorly fitted or top-dose-only effect, or another doubt; inactive = no such curve, though single readings can be large or run the other way.
% is scaled to controls: 0 for no effect and ±100 for the full control effect.

A short description of the assay: qHTS Assay for Identifying Gametocytocidal Compounds (AID 743244).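 Also: actives lower the fluorescent signal which means gametocytes are killed.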 The settings on record: P. falciparum 3D7 stage III-V gametocytes, alamarBlue, 72 h; max response: active compounds read low. Put shortly: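 Stage III-V P. falciparum 3D7 gametocytes, 20,000 per well, were exposed to compounds for 72 h at 37C, 5% CO2. AlamarBlue was then added for 24 h and viability was read as fluorescence at Ex 525/Em 598 nm.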
(In general: Quantitative high-throughput screening tests each substance at several concentrations.)
In the case of `CC1(C)S[C@@H]2[C@H](N=CN3CCCCCC3)C(=O)N2[C@H]1C(=O)O`, the max response was -2.77%.

For the compound `CCOc1cc(NC(C)=O)ccc1C(=O)OC`, the max response is 7.76%.

As to `O=C(NCC(O)CO)c1c(I)c(C(=O)NCC(O)CO)c(I)c(N(CCO)C(=O)CO)c1I` (stereo unspecified), the max response is 8.95%.

On to `CC(=O)N[C@H]1[C@H]([C@H](O)[C@H](O)CO)OC(C(=O)O)=C[C@@H]1N=C(N)N`, for which the max response was 5.37%.

As to `C/C(=C(\CCO)SS/C(CCO)=C(\C)N(C=O)Cc1cnc(C)nc1N)N(C=O)Cc1cnc(C)nc1N`, the max response was -3.83%.

Regarding `O=C(O)Cc1ccc(CCNS(=O)(=O)c2ccc(Cl)cc2)cc1`, the max response was 23.5%.

On to `O=C(O)c1cc(=O)c2ccccc2o1`, for which the max response was 42.7%.

As for `CCc1nnc(NS(=O)(=O)c2ccc(N)cc2)s1`, the max response was -5.5%.

`CCOc1ccc(C(=O)OCCN(CC)CC)cc1`: the max response was 4.91%.

Regarding `COC(=O)c1cccnc1`, the max response is 29%.

Turning to `C1CCN2C[C@@H]3C[C@@H](CN4CCCC[C@@H]34)[C@H]2C1`, the max response was 2.03%.

With `C[C@@H]1O[C@@H](OC[C@H]2O[C@@H](Oc3c(-c4ccc(O)c(O)c4)oc4cc(O)cc(O)c4c3=O)[C@H](O)[C@@H](O)[C@@H]2O)[C@H](O)[C@H](O)[C@H]1O`, the max response was 3.71%.

Regarding `NC(=O)CC[C@@H](N)C(=O)O`, the max response is -2.82%.

On to `CC(=O)Oc1cccc(C)c1`, for which the max response was 19.2%.

Turning to `CN(C/C=C/C#CC(C)(C)C)Cc1cccc2ccccc12`, the max response was -1.43%.

`CN(C(=O)c1c(O)c2ccccc2n(C)c1=O)c1ccccc1`: the max response was -2.29%.
